In the library only some 4.1% were active in any assay of this set; here they are far more common.
hgDAF12 agonist: agonists of H. glycines DAF-12 nuclear receptor. HEK293 GAL4-hgDAF12 UAS-luciferase reporter, agonist luminescence; normalized to butyrate control. 1.8% of 370,000 active. activation, % at 6.8 µM;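 active = activation above a cutoff set at the mean of all screened compounds plus 3 SD, cut at about 10% in these data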;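 note: 0% = DMSO wells and 100% = sodium butyrate wells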
ssDAF-12 act: S. stercoralis DAF-12 activation, primary screen; HEK293 ssDAF-12/GRIP1 lit1-tk-luc reporter, luminescence; % of 3 µM dafachronic acid response; activation, % at 6.8 µM; 1% of 370,000 active;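 active = activation above the mean over all tested compounds plus 3 SD, cut at about 0.9% in these data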;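 note: 0% = DMSO-only wells and 100% = 3 µM delta7-dafachronic acid wells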
DAX1 inh-1: NR0B1 (DAX1) inhibition; P51843; HEK293 Gal4-DAX1 luciferase reporter, luminescence; inhibition, % at 6.75 µM; 0.99% of 340,000 active;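 active = inhibition above the mean over all tested compounds plus 3 SD, cut at about 4.2% in these data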;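 note: 0% = DAX1-transfected cells with DMSO and 100% = empty-vector control cells with DMSO; inhibition shows as a rise in luminescence from relieved DAX1 repression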
Target sequence (P51843 207-470 limits assumed): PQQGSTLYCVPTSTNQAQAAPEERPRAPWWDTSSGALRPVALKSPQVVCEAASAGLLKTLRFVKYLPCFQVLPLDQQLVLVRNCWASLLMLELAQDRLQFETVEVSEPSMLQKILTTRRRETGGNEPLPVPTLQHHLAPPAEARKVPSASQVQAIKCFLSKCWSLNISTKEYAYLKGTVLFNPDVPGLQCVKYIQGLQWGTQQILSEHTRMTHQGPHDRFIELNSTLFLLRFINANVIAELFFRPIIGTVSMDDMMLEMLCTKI
DAX1 inh-2: blocks DAX1 repression of SF-1 activated StAR promoter; inhibition, % at 6.8 µM; 1.1% of 370,000 active; HEK293T StAR-luciferase reporter, SF-1/DAX-1 repression relief; AID 652010;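 active = inhibition above the mean over all tested compounds plus 3 SD, cut at about 3.6% in these data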;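 note: 0% = DAX-1 cells with DMSO and 100% = cells lacking DAX-1 with DMSO; higher inhibition means more luminescence from relief of DAX-1 repression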
hcDAF-12 act: H. contortus DAF-12 activation, primary screen; HEK293 hcDAF-12 lit1-tk-luc reporter, luminescence; 0% DMSO, 100% Δ7-dafachronic acid; activation, % at 6.8 µM; 1.4% of 370,000 active; AID 652067;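 active = activation above the mean of all tested compounds plus 3 SD, cut at about 5.5% in these data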;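 note: 100% = response to 3 µM Δ7-dafachronic acid high control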
* hit, by the source's call; / = not tested or not shown; ! = not active in a repeat.

SMILES | hgDAF12 agonist | ssDAF-12 act | DAX1 inh-1 | DAX1 inh-2 | hcDAF-12 act
C(#CSCc1ccccc1)SCc1ccccc1 | 0 | 0 | 4.3* | 0 | 1
COc1ccc(C(C#N)N2N=C(C)CC2c2ccccc2)cc1OC (centres undefined) | -2 | 0 | 0 | 0 | 0
COC1C(O)C(O)C(O)C(O)C1O (centres undefined) | 0 | -1 | 4.9* | 0 | 0
O=C(CS(=O)(=O)c1ccc(F)cc1)Nc1nccs1 | 0 | -1 | 1 | 2 | -2
CCN(CC)S(=O)(=O)c1ccc(NN)nc1 | -2 | 1.4* | 0 | 0 | -2
CN(C(=O)COC(=O)c1ccc2ccccc2n1)C1CCCCC1 | 0 | 2.1* | 1 | 1 | 1
O=C(NC1=NCCS1)c1sc2cc(Cl)cc(Cl)c2c1Cl | 0 | 0 | 1 | 0 | -3
COC(=O)C1=C(C)N(C)C(=NCc2ccc(OC)cc2)NC1c1cccc(Cl)c1 (centres undefined) | 1 | -1 | / | 0 | 0
Cn1c(SCC(=O)NNC(=O)c2ccccc2O)nnc1-c1ccccc1 | 1 | 0 | 0 | 1 | 6.1*
CCc1nnc(NC(=O)Cc2ccc(OC)c(OC)c2)s1 | -3 | -2 | 5.1* | 0 | -2
Nc1cccc2c1C(=O)c1ccc(Cl)cc1C2=O | 6 | -1 | 2 | 3.7* | 3
CN(C)/N=C/c1ccc(OS(=O)(=O)c2ccccc2)cc1 | 11* | -1 | 2 | 2 | 2
CC[C@]12c3[nH]c4cc(-c5ccco5)ccc4c3CCN1C(=O)[C@@H](CC(=O)NCc1ccco1)C[C@@H]2C(=O)N1CCN(C(=O)c2ccco2)CC1 | -2 | 0 | -1 | 0 | -2
Fc1ccc(Cc2nnc(-c3cccs3)o2)cc1 | 7 | -1 | 4.3* | 0 | 0
CCN(CC)S(=O)(=O)c1cc(C(=O)NC2CCCCC2)ccc1C | 11* | 0 | -1 | 2 | 3
Cc1nn(-c2ccccc2)c2sc(C(=O)N3CCN(C(c4ccccc4)c4ccc(Cl)cc4)CC3)cc12 (centres undefined) | 3 | -1 | / | 0 | 0
CCOCC(=O)Nc1ccc([N+](=O)[O-])cc1Cl | -1 | -1 | / | -2 | -1
Cc1ccc(C(=O)Nc2nc(=O)[nH]s2)cc1 | 1 | -1 | 4.4*! | 0 | 0
O=C(OCc1cn(Cc2ccccc2C(F)(F)F)nn1)N1CCOCC1 | 3 | -1 | / | 0 | -1
CC[C@]12c3[nH]c4ccccc4c3CCN1C(=O)C(CC(=O)NCc1ccco1)C[C@@H]2C(=O)N1CCN(C(=O)c2ccco2)CC1 (some centres undefined) | -2 | -1 | 5.8* | 0 | 0
CC(=O)c1c(C)[nH]c(C(=O)Nc2ccc3c(c2)OCCO3)c1C | 11* | 1 | 1 | 3 | 3
CS(=O)(=O)N1CCC(C(=O)NCC2COc3ccccc3O2)CC1 (centres undefined) | -1 | -1 | / | 0 | -2
Cc1ccc(C(=O)Nc2sc3c(c2C#N)CCCCC3)cc1C | 6 | -1 | 1 | 1 | 3
N#CCC[C@H]1CC[C@]2(CCCN(C(=O)c3ccno3)C2)O1 | 0 | -1 | / | 0 | -2
COc1ccccc1NS(=O)(=O)c1cc(NC(=O)c2[nH]c(C)c(C(C)=O)c2C)ccc1N1CCOCC1 | -9 | -1 | 1 | 4.0* | 4
CC1CCN(c2c(NCc3ccc(C(=O)N4c5ccccc5CC4C)cc3)c(=O)c2=O)CC1 (centres undefined) | -1 | 1.1* | -1 | -2 | 1
Cc1cc(/C=N/Nc2ccc([N+](=O)[O-])cn2)c(C)n1-c1ccc(C(=O)O)cc1 | 5 | -2 | 6.6* | 0 | 0

Screens (PubChem BioAssay)
